Screens from PubChem.
An excerpt weighted towards active compounds, which were near 3.5% of everything screened.
MITF inh = inhibitors of human MITF; inhibition, % at 2.6 µM; O75030; 0.91% of 650,000 active; AlphaScreen MITF homodimerization, bead proximity signal; AID 1259374; in the data active = inhibition above about 50%;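 also: 0% = vehicle wells with protein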
TEAD-YAP inh = TEAD-YAP interaction inhibition | inhibition, % at 9.12 µM | 1.4% of 640,000 active | AID 1259422 | HEK-TIYL cells, TEAD-Gal4/YAP UAS-luciferase luminescence; in the data active = inhibition above about 32%;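 also: 0% = median of test compound wells and 100% = reference inhibitor wells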
GPR151 activ = activators of human GPR151 | Q8TDV0 | PathHunter beta-arrestin GPR151 cells, luminescence | activation, % at 11.2 µM | 1% of 650,000 active | AID 1508602; in the data active = activation above about 4.9%;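 also: 0% = median of compound wells and 100% = cells with positive control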
FBW7 activator = activators of human E3 ligase FBW7. Q969H0. AlphaScreen FBW7–phospho-cyclin E peptide binding, activator screen. normalized activity (activation), % at 26.1 µM. 0.13% of 650,000 active. AID 1259310; in the data active = normalized activity above about 1.9%;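 also: purified mutant Fbw7 with reduced substrate affinity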
Target sequence (Q969H0 whole entry, looked up): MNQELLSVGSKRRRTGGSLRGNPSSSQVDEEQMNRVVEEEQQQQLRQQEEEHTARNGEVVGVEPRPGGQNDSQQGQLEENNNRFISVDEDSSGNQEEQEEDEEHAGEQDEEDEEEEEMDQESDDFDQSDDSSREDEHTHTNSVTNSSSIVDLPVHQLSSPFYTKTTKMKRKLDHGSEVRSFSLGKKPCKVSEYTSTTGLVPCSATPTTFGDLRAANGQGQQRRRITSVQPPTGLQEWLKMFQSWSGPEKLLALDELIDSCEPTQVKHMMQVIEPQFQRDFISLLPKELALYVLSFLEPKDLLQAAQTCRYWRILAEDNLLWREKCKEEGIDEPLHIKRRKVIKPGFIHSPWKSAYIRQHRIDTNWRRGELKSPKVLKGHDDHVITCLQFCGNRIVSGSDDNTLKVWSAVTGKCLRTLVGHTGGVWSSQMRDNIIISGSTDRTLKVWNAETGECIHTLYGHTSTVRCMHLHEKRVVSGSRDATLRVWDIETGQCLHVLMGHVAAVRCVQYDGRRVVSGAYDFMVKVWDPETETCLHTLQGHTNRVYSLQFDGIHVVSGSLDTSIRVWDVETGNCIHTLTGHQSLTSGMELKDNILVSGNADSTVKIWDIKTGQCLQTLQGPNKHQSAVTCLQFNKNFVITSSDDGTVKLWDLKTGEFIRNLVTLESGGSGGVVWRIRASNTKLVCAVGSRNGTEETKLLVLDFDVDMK
GPR151 conf act = human GPR151 activation, confirmation screen | shares compounds with GPR151 activ | GPR151 PathHunter beta-arrestin cells, luminescence, 90 min; % of EA-reagent control over plate median | activation, % at 11.2 µM | 6,700 tested, under 10 active | AID 1508609;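 active = mean percent activation across replicates above the confirmation screen cutoff of 4.91%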
GPR119 ag = activates human GPR119 in a GPR151 counter-screen; shares compounds with GPR151 activ; GPR119 PathHunter beta-arrestin cells, luminescence, 90 min; 0 = compound-well median, 100 = enzyme-acceptor control; activation, % at 11.2 µM; 0.3% of 6,700 active; AID 1508611;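 active = mean percent activation in the counterscreen above 29.09%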;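 also: counterscreen on off-target GPR119 to flag nonselective hits from the GPR151 activator screen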
* = called active by the depositor.

Results for c1csc(-c2cncc(-c3ccc4[nH]ccc4c3)n2)c1 ?
MITF inh: -7; TEAD-YAP inh: 0; GPR151 activ: 0; FBW7 activator: 0

What do the screens show for `CCOC(=O)N1CCN(Cc2cccc3ccccc23)CC1`?
MITF inh: -21; TEAD-YAP inh: 0; GPR151 activ: 0; FBW7 activator: 1

Results for Cn1c(=O)c2c(nc(-n3ccnc3)n2Cc2ccc([N+](=O)[O-])cc2)n(C)c1=O ?
MITF inh: 16; TEAD-YAP inh: -1; GPR151 activ: 5.0*; FBW7 activator: 0; GPR151 conf act: 1; GPR119 ag: 22

Results for O=C(CSc1ccccc1C(=O)O)Nc1ccnc2ccccc12 ?
MITF inh: 17; TEAD-YAP inh: -10; GPR151 activ: 2; FBW7 activator: 0

What do the screens show for `CC1CCCN(S(=O)(=O)c2cccc(-c3cn4cccnc4n3)c2)C1` (configuration not stated)?
MITF inh: 2; TEAD-YAP inh: -2; GPR151 activ: 5.0*; FBW7 activator: 0; GPR151 conf act: 2; GPR119 ag: 2

How did O=C1NC(c2ccncc2)Nc2ccccc21 (configuration not stated) do in these assays?
MITF inh: 5; TEAD-YAP inh: 8; GPR151 activ: 1; FBW7 activator: 0

Results for COc1cc(N)c(Cl)cc1C(=O)OCCOc1ccc(Br)cc1 ?
MITF inh: 7; TEAD-YAP inh: 4; GPR151 activ: 20*; FBW7 activator: 0; GPR151 conf act: -1; GPR119 ag: 0

What do the screens show for `CCCOc1ccc(NC(=O)C2CC(=O)N(CC)C(=Nc3ccc(C)c(C)c3)S2)cc1` (configuration not stated)?
MITF inh: 8; TEAD-YAP inh: -3; GPR151 activ: 7.3*; FBW7 activator: 0; GPR151 conf act: 3; GPR119 ag: 13

What do the screens show for `COc1ccc(OC)c(/C=N/N=C2\NC(=O)C(C)S2)c1` (configuration not stated)?
MITF inh: 8; TEAD-YAP inh: -7; GPR151 activ: 0; FBW7 activator: 0

Results for CC1(C)Cc2cccc(OCC(=O)NC3=NCCS3)c2O1 ?
MITF inh: -1; TEAD-YAP inh: -4; GPR151 activ: 5.9*; FBW7 activator: 0; GPR151 conf act: 2; GPR119 ag: 1

Results for CC(=O)c1cccc(-c2nc(C(=O)NC3CCN(Cc4ccccc4)CC3)cs2)c1 ?
MITF inh: 15; TEAD-YAP inh: -12; GPR151 activ: 9.9*; FBW7 activator: 0; GPR151 conf act: 0; GPR119 ag: -6

Results for O=C(Cc1cccs1)N/N=C\c1ccc(O)c(O)c1 ?
MITF inh: -7; TEAD-YAP inh: -14; GPR151 activ: 5.3*; FBW7 activator: 0; GPR151 conf act: 0; GPR119 ag: 1

What do the screens show for `COC(=O)C1=CC[C@@]23CC[C@@H]([C@@](C)(/C=C/C=C(\C)C(=O)O)OC2=O)[C@@]3(OC(C)=O)CC1`?
MITF inh: 11; GPR151 activ: 0

Results for CC(C)c1ccc(-n2cc(-c3ccc(C(=O)N4CCCC4)cn3)cn2)cc1 ?
MITF inh: 8; TEAD-YAP inh: 19; GPR151 activ: 6.2*; FBW7 activator: 0; GPR151 conf act: 0; GPR119 ag: 7

How did FC(F)(F)c1ccc(Cn2cnc3c(Nc4ccc(N5CCOCC5)cc4)nc(Cl)nc32)cc1 do in these assays?
MITF inh: -1; TEAD-YAP inh: 4; GPR151 activ: 6.9*; FBW7 activator: 0; GPR151 conf act: 1; GPR119 ag: -2

How did O=C(COc1ccc(C(=O)c2ccccc2)cc1)Nc1nc2ccccc2[nH]1 do in these assays?
MITF inh: -11; TEAD-YAP inh: 7; GPR151 activ: 3; FBW7 activator: 0

How did Cn1ncc2c(NCCO)nc(Nc3ccc(Br)cc3)nc21 do in these assays?
MITF inh: 20; TEAD-YAP inh: 2; GPR151 activ: 2; FBW7 activator: 1

Results for CCc1ccc(N(CC(=O)NC)S(C)(=O)=O)cc1 ?
MITF inh: -12; TEAD-YAP inh: -3; GPR151 activ: 5.3*; FBW7 activator: 0; GPR151 conf act: 0; GPR119 ag: -10

Results for O=C(Cn1cc(/C=N/N2C(=O)c3ccccc3C2=O)c2ccccc21)Nc1ccc(F)cc1 ?
MITF inh: 3; TEAD-YAP inh: 9; GPR151 activ: 5.6*; FBW7 activator: 0; GPR151 conf act: 0; GPR119 ag: 7
